Experimental data: PubChem BioAssay AID504773 (Broad Institute, 2011)
Results with a measured potency or affinity are listed apart. The source made the active and inactive calls.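 Rule for the calls: active = polarization signal falls with dose and the fitted half-maximal concentration is at or below ten times the sample's top valid dose; inconclusive = flat curve at 30 to 70% inhibition, or poor fit; inactive = signal rises, flat within 30%, or potency beyond limit.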

These compounds were tested against Golgi-associated PDZ and coiled-coil motif-containing protein (Homo sapiens) (UniProt Q9HD26) (assay: CAL PDZ peptide-binding inhibitors, dose response, biochemical, fluorescence polarization, Cerulean-tagged CAL PDZ, cherry-picks (AID 504773)). Conditions: 1 h; series mostly up to 50 µM.

outcome, inactive:
CCOC(=O)C1=C(C)OC(N)=C(C#N)C1c1cccc(C)c1 (centres undefined), O=C(O)CCCC(=O)N1N=C(c2ccccc2)CC1c1ccc2c(c1)OCO2 (centres undefined), Cc1ccc2nc(NS(C)(=O)=O)sc2c1, Cc1ccc(NC(=O)N2CCCC2C(=O)NCC2CCCO2)cc1 (centres undefined), Cc1cc(C)c(S(=O)(=O)NCc2ccc3c(c2)OCO3)c(C)c1, COc1cc(Br)c(C(=O)c2nccc3cc(OC)c(OC)cc23)cc1OC, Cc1ccc2nc(CSc3nnc(-c4ccncc4)n3C)cc(=O)n2c1, O=C(CN1C(=O)NC2(CCCC2)C1=O)Nc1ccc(F)c(F)c1F, O=C(NCCN1C(=O)S/C(=C\c2ccc(Cl)c(Cl)c2)C1=O)C1COc2ccccc2O1 (centres undefined), CC(C)CNC(=O)CN1C(=O)NC(Cc2c[nH]c3ccccc23)C1=O (centres undefined), Fc1ccc(-n2c(-c3ccc4ccccc4n3)n[nH]c2=S)cc1Cl, Cc1cc(NC(=O)CSc2nnc(-c3ccccc3)c(-c3ccccc3)n2)no1, CC(=O)c1ccc(S(=O)(=O)N2CCN(c3ccccc3F)CC2)cc1, Cc1ccc2nc(NCc3ccc(F)cc3)c3nncn3c2c1, CCn1ncc(Br)c1C(=O)Nc1cccc(F)c1, Cc1cc(C)c2nc(-c3ccncc3)cc(C(=O)N3CCN(Cc4ccccc4Cl)CC3)c2c1, O=C(Nc1nccs1)c1ccc(F)c(S(=O)(=O)N2CCOCC2)c1, O=C(OCc1ccc(Br)cc1)c1cccnc1, CCN(CC(=O)Nc1cc(Cl)cc(Cl)c1)CC(=O)NC1CCS(=O)(=O)C1 (centres undefined)
